Source: PubChem BioAssay (NCI)
The panel holds about 83,000 compounds, 20% with a hit somewhere; the sample as a whole holds those more often.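 Negative percent growth values reflect cell death: -40 means 40% of the cells present at the start died, and -100 means all died.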 Calls of active or inactive are those of the source.

Each molecule was assayed on LOX IMVI melanoma (assay: NCI-60 one-dose screen, 48 h (100 = growth as untreated, 0 = no growth, -100 = all killed)). Details: 10 µM.
Protocol: Growth inhibition of the LOX IMVI human tumor cell line is measured as a screen for anti-cancer activity. Cells are grown in 96 well plates and exposed to the test compound for 48 hours. Compounds are tested at a single concentration, which is 10^-5 M for most compounds. The reported endpoint is percent growth (GI% or GIPRCNT), where numbers from 0 - 100% represent growth inhibition, and numbers from -100% - 0 represent cell death. For example, a value of 40 represents 60% growth inhibition. A value of 0 means no net growth occurred over the course of the experiment. A value of -40 indicates 40% of cells at the beginning of the experiment died by the end of the experiment. A value of -100 means all cells are dead at the end of the experiment.
NCI-60 Human Tumor Cell Lines Screen was performed using the standard one-dose NCI protocol, which is described in more detail at https://dtp.cancer.gov/discovery_development/nci-60/default.htm.
Compounds with GIPRCNT values below 10 were considered active. Activity score was based on GIPRCNT using the following formula: […]
Score is 0 for GIPRCNT values of 100 or above, 50 for GIPRCNT values of 0, and 100 for GIPRCNT values of -100.

Row | Structure (SMILES) | growth
1 | CCCCCCCCCCCCc1ccc(C(=O)/C=C/C(=O)O)cc1 | -62.4% (active)
2 | O=C1/C(=C/c2ccc([N+](=O)[O-])s2)Oc2ccc(Cl)cc21 | -70.1% (active)
3 | O=c1[nH]c(=O)n(C2C[C@@H](O)[C@@H](CO)O2)cc1F (stereo not given in full) | 14.1% (inactive)
4 | Cc1cc(Cl)ccc1Nc1nc(C(F)(F)F)ccc1C(=O)N/N=C/c1ccccc1Cl | 20.1% (inactive)
5 | CCC(CCNc1cc(OC)cc2cccnc12)CN1C(=O)c2ccccc2C1=O (stereo not given) | 90.6% (inactive)
6 | O=C(N/N=c1/ccoc2cccnc12)N1CCN(c2ncccn2)CC1 | 18.1% (inactive)
7 | Cc1ccc(-c2cc(-c3cccc(Nc4ccnc5cc(Cl)ccc45)c3)nc3nc(N)[nH]c(=O)c23)cc1 | 92.8% (inactive)
8 | Cc1ccc(NS(=O)(=O)c2ccccc2)c(NS(=O)(=O)c2ccccc2)c1 | 94.5% (inactive)
9 | O=[N+]([O-])c1ccc(S(=O)(=O)OCCCCOS(=O)(=O)c2ccc([N+](=O)[O-])cc2)cc1 | 94.6% (inactive)
10 | Cc1ccc([P+](Cc2ccccc2)(c2ccccc2)c2ccccc2)cc1 | 16.8% (inactive)
11 | COc1ccc(NC(=O)CCn2cnc3c(cc(-c4ccccc4)n3-c3ccccc3)c2=O)cc1 | 66.4% (inactive)
12 | O/N=C1\CCC2CCCCC2C1 (stereo not given) | 98.2% (inactive)
13 | Cn1c([N+](=O)[O-])cnc1C=C1C(=O)c2ccccc2C1=O | 21.7% (inactive)
14 | CCOc1nc(-c2ccccc2)cc2c(O)c(C(=O)NCCCO)[nH]c(=O)c12 | 108% (inactive)
15 | Fc1ccc2[nH]c3c(NCCCN4CCOCC4)ncnc3c2c1 | 69.1% (inactive)
16 | COc1ccc2c(=O)cc(C(Cl)(Cl)Cl)oc2c1 | -15.5% (active)
17 | Cc1ccc2oc(=O)cc(/C(=C3/C=CC=N3)c3ccc[nH]3)c2c1 | 0.877% (active)
18 | COc1ccc(-c2[nH]ncc2-c2cc(OC)c(OC)c(OC)c2)cc1 | 27.8% (inactive)
19 | COc1ccccc1CNCCCN1C(=O)c2ccc3c4c(ccc(c24)C1=O)C(=O)N(CCCNCCNCCCN)C3=O | 6.84% (active)
20 | O=C(c1ccc(Cl)cc1)c1no[n+]([O-])c1C(=O)c1ccc(Cl)cc1 | -74.2% (active)

Row | Structure (SMILES) | growth
21 | CS(=O)(=O)Nc1ccc([N+](=O)[O-])cc1Oc1ccccc1 | 88.2% (inactive)
22 | Oc1[nH]c2ccccc2c1/C=c1/cc2c(c(-c3ccc(C(F)(F)F)cc3)n1)=Nc1ccccc1-2 | 60.5% (inactive)
23 | CCCCCCCCCCN=C(c1ccc(N(C)C)cc1)c1ccc(N(C)C)cc1 | 42.1% (inactive)
24 | Cc1ccc(S(=O)(=O)Nc2cccc3[nH]c(C(F)(F)F)nc23)cc1 | 41.4% (inactive)
25 | N#Cc1cnc2ccc(NCc3cnc[nH]3)cc2c1Nc1ccc(F)c(Cl)c1 | 58.2% (inactive)
26 | CCOC(=O)C1=C(Nc2ccc(OC)cc2)C(N)=NC1=N | 52% (inactive)
27 | COc1ccc(-c2nnc(COc3ccc(NC(=O)Nc4cccc(C(F)(F)F)c4)cc3F)o2)cc1 | 8.23% (active)
28 | COc1cccc(C(=O)NNc2nc(N3CCOCC3)nc(N3CCN(C(c4ccccc4)c4ccccc4)CC3)n2)c1 | 83.1% (inactive)
29 | COc1ccc(OC)c([N+](=O)[O-])c1C=O | 83.4% (inactive)
30 | C[C@H](NC(=O)[C@@H]1CSSC[C@@H](NC(=O)Cc2nc3ccccc3cc2O)C(=O)NCC(=O)N1C)c1ccccc1 | 31.3% (inactive)
31 | CCOc1ccc(-n2cc(-c3ccc(N(C)C)cc3)[n+]3c2CCCCC3)cc1 | 12.7% (inactive)
32 | CCCCCCCCCCCCCC[n+]1ccc(C)cc1 | -94.4% (active)
33 | COc1cccc(-c2nnc(COc3ccc(-c4nc5ccccc5[nH]4)cc3OC)o2)c1 | 104% (inactive)
34 | Cc1[nH]nc2c(=S)[nH]c(=O)[nH]c12 | 99.9% (inactive)
35 | COc1cc(-c2nc3ccccc3[nH]2)ccc1OCC(=O)N=Nc1c(O)[nH]c2ccccc12 | 83.4% (inactive)
36 | CCCC(C)c1ccc(OCCCCCCN2CCNCC2)cc1 (stereo not given) | -88.3% (active)
37 | CCCCN(CCCC)c1ccc(C(=NC(C)CCCN(CC)CC)c2ccc(N(C)C)cc2)cc1 (stereo not given) | -96.7% (active)
38 | COc1cc(C2C=C(c3ccc(Cl)cc3)N=C3SC(C)=CN32)cc(OC)c1OC (stereo not given) | 96.8% (inactive)
39 | FC(F)(F)c1ccc(-c2cnc(Cl)nc2NC2CCCCCC2)cc1 | 27.9% (inactive)
40 | O=C(COc1ccc(Cl)cc1Cl)Oc1coc(CSc2nc3ccccc3s2)cc1=O | 90.5% (inactive)
